Measured values taken from publication PMC12820563, “FoxP3 forms a head-to-head dimer in vivo and stabilizes its multimerization on adjacent microsatellites”.
The full ranking holds about 16,000 sequences; the median of “rpm ratio (pull-down/input)” is about 0.5, and the highest 2% start at about 5.5. Shown is part of a subset that was picked to be rich in the highest values.

The sequences below were run against T1, MBP-FoxP3dN (Mus musculus, UniProt Q99JB6 188-423) (assay: PD-seq (MBP pull-down with sequencing); 20 mM Tris-HCl pH 7.5, 100 mM NaCl, 1.5 mM MgCl2, 0.4 uM protein, 0.1 uM dsDNA library, 30 min, room temperature, amylose pull-down; high values mean tight binding). Conditions: protein: recombinant; tags: His6-MBP; chain copies: 2; dsDNA, one strand shown.
T1 sequence: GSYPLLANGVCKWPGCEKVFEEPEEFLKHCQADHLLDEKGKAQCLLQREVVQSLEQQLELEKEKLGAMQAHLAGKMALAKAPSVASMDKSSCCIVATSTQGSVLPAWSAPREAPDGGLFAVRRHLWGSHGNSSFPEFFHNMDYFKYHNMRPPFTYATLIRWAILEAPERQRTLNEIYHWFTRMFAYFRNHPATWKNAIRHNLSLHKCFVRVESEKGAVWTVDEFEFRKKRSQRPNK
Outline: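 A degenerate double-stranded DNA library, filled in with Klenow, was added at 0.1 µM to 0.4 µM His6-MBP-tagged mouse FoxP3 or FoxP1 fragment lacking the N-terminus, expressed in E. coli. Incubation lasted 30 min at room temperature in Tris pH 7.5 buffer with NaCl and MgCl2, after which complexes were collected on amylose resin, washed three times, digested with proteinase K to free the DNA, barcoded by PCR and sequenced by Illumina. Binding is the pooled-replicate reads-per-million enrichment of pull-down over input.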

Going from “GATGATTGTTCTCCCAGCTGATGAATTTCATAACTCGAGTAAACAAATTTTCCTAATCTTTCTGTTCAAGCGCCATCTAC” to “GATGATTGTTCTCCCAGCTGATGAATTATTCATCTCGAGTAAACAAATTTTCCTAATCTTTCTGTTCAAGCGCCATCTAC”, the binding signal rises from 0.332 RPM ratio (pull-down/input) to 0.399 RPM ratio (pull-down/input).

Compared with “GATGATTGTTCTCCCAGCTGATGAATTTAGACCGTCGAGTAAACAAATTTTCCTAATCTTTCTGTTCAAGCGCCATCTAC”, “GATGATTGTTCTCCCAGCTGATGAATTGTATCTCTCGAGTAAACAAATTTTCCTAATCTTTCTGTTCAAGCGCCATCTAC” is higher in binding signal: 0.5 RPM ratio (pull-down/input) for the first, 1.51 RPM ratio (pull-down/input) for the second.

First: GATGATTGTTCTCCCAGCTGATGAATTCTGTATCTCGAGTAAACAAATTTTCCTAATCTTTCTGTTCAAGCGCCATCTAC
Second: GATGATTGTTCTCCCAGCTGATGAATTGTGTATCTCGAGTAAACAAATTTTCCTAATCTTTCTGTTCAAGCGCCATCTAC
The binding signal of the first is lower: 4.93 RPM ratio (pull-down/input) for the first, 6.36 RPM ratio (pull-down/input) for the second.

Going from “GATGATTGTTCTCCCAGCTGATGAATTTGACTTTTCGAGTAAACAAATTTTCCTAATCTTTCTGTTCAAGCGCCATCTAC” to “GATGATTGTTCTCCCAGCTGATGAATTGACGTAGTCGAGTAAACAAATTTTCCTAATCTTTCTGTTCAAGCGCCATCTAC”, the binding signal falls from 0.49 RPM ratio (pull-down/input) to 0.381 RPM ratio (pull-down/input).

Going from “GATGATTGTTCTCCCAGCTGATGAATTTTAAGCATCGAGTAAACAAATTTTCCTAATCTTTCTGTTCAAGCGCCATCTAC” to “GATGATTGTTCTCCCAGCTGATGAATTAAGCTGTTCGAGTAAACAAATTTTCCTAATCTTTCTGTTCAAGCGCCATCTAC”, the binding signal rises from 0.881 RPM ratio (pull-down/input) to 1.12 RPM ratio (pull-down/input).

Compared with “GATGATTGTTCTCCCAGCTGATGAATTAAGCATTTCGAGTAAACAAATTTTCCTAATCTTTCTGTTCAAGCGCCATCTAC”, “GATGATTGTTCTCCCAGCTGATGAATTTAAACATTCGAGTAAACAAATTTTCCTAATCTTTCTGTTCAAGCGCCATCTAC” is lower in binding signal: 6.1 RPM ratio (pull-down/input) for the first, 0.704 RPM ratio (pull-down/input) for the second.

Compared with “GATGATTGTTCTCCCAGCTGATGAATTACAGCATTCGAGTAAACAAATTTTCCTAATCTTTCTGTTCAAGCGCCATCTAC”, “GATGATTGTTCTCCCAGCTGATGAATTCAAGCATTCGAGTAAACAAATTTTCCTAATCTTTCTGTTCAAGCGCCATCTAC” is lower in binding signal: 5.18 RPM ratio (pull-down/input) for the first, 4.27 RPM ratio (pull-down/input) for the second.

Going from “GATGATTGTTCTCCCAGCTGATGAATTAAATTTCTCGAGTAAACAAATTTTCCTAATCTTTCTGTTCAAGCGCCATCTAC” to “GATGATTGTTCTCCCAGCTGATGAATTAAGCCATTCGAGTAAACAAATTTTCCTAATCTTTCTGTTCAAGCGCCATCTAC”, the binding signal rises from 0.664 RPM ratio (pull-down/input) to 4.08 RPM ratio (pull-down/input).

Compared with “GATGATTGTTCTCCCAGCTGATGAATTAAAGCATTCGAGTAAACAAATTTTCCTAATCTTTCTGTTCAAGCGCCATCTAC”, “GATGATTGTTCTCCCAGCTGATGAATTAAGCAGCTCGAGTAAACAAATTTTCCTAATCTTTCTGTTCAAGCGCCATCTAC” is lower in binding signal: 5.57 RPM ratio (pull-down/input) for the first, 1.33 RPM ratio (pull-down/input) for the second.

Going from “GATGATTGTTCTCCCAGCTGATGAATTTAAGCATTCGAGTAAACAAATTTTCCTAATCTTTCTGTTCAAGCGCCATCTAC” to “GATGATTGTTCTCCCAGCTGATGAATTAAGCATCTCGAGTAAACAAATTTTCCTAATCTTTCTGTTCAAGCGCCATCTAC”, the binding signal rises from 5.65 RPM ratio (pull-down/input) to 6.6 RPM ratio (pull-down/input).

First: GATGATTGTTCTCCCAGCTGATGAATTGGGAAGGTCGAGTAAACAAATTTTCCTAATCTTTCTGTTCAAGCGCCATCTAC
Second: GATGATTGTTCTCCCAGCTGATGAATTCACGGTTTCGAGTAAACAAATTTTCCTAATCTTTCTGTTCAAGCGCCATCTAC
The binding signal of the first is lower: 0.234 RPM ratio (pull-down/input) for the first, 0.47 RPM ratio (pull-down/input) for the second.

First: GATGATTGTTCTCCCAGCTGATGAATTATTACATTCGAGTAAACAAATTTTCCTAATCTTTCTGTTCAAGCGCCATCTAC
Second: GATGATTGTTCTCCCAGCTGATGAATTGTTCTTGTCGAGTAAACAAATTTTCCTAATCTTTCTGTTCAAGCGCCATCTAC
The binding signal of the first is higher: 0.591 RPM ratio (pull-down/input) for the first, 0.412 RPM ratio (pull-down/input) for the second.

Compared with “GATGATTGTTCTCCCAGCTGATGAATTTGTCACTTCGAGTAAACAAATTTTCCTAATCTTTCTGTTCAAGCGCCATCTAC”, “GATGATTGTTCTCCCAGCTGATGAATTTGCTGTCTCGAGTAAACAAATTTTCCTAATCTTTCTGTTCAAGCGCCATCTAC” is higher in binding signal: 5.39 RPM ratio (pull-down/input) for the first, 6.16 RPM ratio (pull-down/input) for the second.

Compared with “GATGATTGTTCTCCCAGCTGATGAATTTGCTTTCTCGAGTAAACAAATTTTCCTAATCTTTCTGTTCAAGCGCCATCTAC”, “GATGATTGTTCTCCCAGCTGATGAATTTTCTTGCTCGAGTAAACAAATTTTCCTAATCTTTCTGTTCAAGCGCCATCTAC” is lower in binding signal: 5.95 RPM ratio (pull-down/input) for the first, 0.298 RPM ratio (pull-down/input) for the second.

First: GATGATTGTTCTCCCAGCTGATGAATTTTGCTACTCGAGTAAACAAATTTTCCTAATCTTTCTGTTCAAGCGCCATCTAC
Second: GATGATTGTTCTCCCAGCTGATGAATTGCTTTGCTCGAGTAAACAAATTTTCCTAATCTTTCTGTTCAAGCGCCATCTAC
The binding signal of the first is higher: 2.59 RPM ratio (pull-down/input) for the first, 1.22 RPM ratio (pull-down/input) for the second.

Compared with “GATGATTGTTCTCCCAGCTGATGAATTTGCTTACTCGAGTAAACAAATTTTCCTAATCTTTCTGTTCAAGCGCCATCTAC”, “GATGATTGTTCTCCCAGCTGATGAATTTTGCTTCTCGAGTAAACAAATTTTCCTAATCTTTCTGTTCAAGCGCCATCTAC” is lower in binding signal: 6.78 RPM ratio (pull-down/input) for the first, 2.58 RPM ratio (pull-down/input) for the second.

Compared with “GATGATTGTTCTCCCAGCTGATGAATTGCTTTACTCGAGTAAACAAATTTTCCTAATCTTTCTGTTCAAGCGCCATCTAC”, “GATGATTGTTCTCCCAGCTGATGAATTGTCTTGCTCGAGTAAACAAATTTTCCTAATCTTTCTGTTCAAGCGCCATCTAC” is lower in binding signal: 1.22 RPM ratio (pull-down/input) for the first, 0.461 RPM ratio (pull-down/input) for the second.

Going from “GATGATTGTTCTCCCAGCTGATGAATTGCTTTTCTCGAGTAAACAAATTTTCCTAATCTTTCTGTTCAAGCGCCATCTAC” to “GATGATTGTTCTCCCAGCTGATGAATTGCTTGTCTCGAGTAAACAAATTTTCCTAATCTTTCTGTTCAAGCGCCATCTAC”, the binding signal rises from 1.42 RPM ratio (pull-down/input) to 1.71 RPM ratio (pull-down/input).

Going from “GATGATTGTTCTCCCAGCTGATGAATTTGCTTGCTCGAGTAAACAAATTTTCCTAATCTTTCTGTTCAAGCGCCATCTAC” to “GATGATTGTTCTCCCAGCTGATGAATTTAGCAGGTCGAGTAAACAAATTTTCCTAATCTTTCTGTTCAAGCGCCATCTAC”, the binding signal falls from 6.22 RPM ratio (pull-down/input) to 0.708 RPM ratio (pull-down/input).

First: GATGATTGTTCTCCCAGCTGATGAATTCCCATGGTCGAGTAAACAAATTTTCCTAATCTTTCTGTTCAAGCGCCATCTAC
Second: GATGATTGTTCTCCCAGCTGATGAATTACCAGGGTCGAGTAAACAAATTTTCCTAATCTTTCTGTTCAAGCGCCATCTAC
The binding signal of the first is higher: 0.262 RPM ratio (pull-down/input) for the first, 0.252 RPM ratio (pull-down/input) for the second.
